Compound activity from PubChem.
Shown are actives, neighbours in structure and some others; about 19% of the full set was active somewhere.
HT1080NT lethal: kills 2HG-producing HT-1080-NT fibrosarcoma cells. HT-1080-NT fibrosarcoma viability, CellTiter-Glo ATP luminescence, 48 h. Potency, µM (titrated, usually from 46.1 µM), without a hit: top-dose activity, negative = less viability, hits mostly cytotoxic. 1.6% of 360,000 active;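 further: NT is the 2HG producing partner of a matched IDH1 knockdown line; potency means the concentration at half of the fitted maximal effect; 0% = DMSO-treated cells and -100% = media-only wells without cells; nearly all actives have a fitted effect of over 55% in size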
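Luminescent CellTiter-Glo readout after 48 hours of compound exposure at 37 degrees C defined viability of HT-1080-NT cells. Activity was normalized to DMSO wells and cell-free media wells; concentration-response curves were fitted and assigned curve classes.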
HT1080 IDH1KD tx: HT-1080 IDH1 knockdown cell toxicity (counter line) | 2% of 360,000 active | HT-1080 IDH1 knockdown viability, ATP luminescence, 48 h | Potency, µM (top dose mostly 46.1 µM), for inactives: at the top dose activity, negative = toxicity, most hits filed as cytotoxic | AID 686971;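 further: potency means the concentration at half of the fitted maximal effect; 0% = DMSO wells and -100% = cell-free medium wells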
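Knockdown cells (IDH1KD HT-1080) received compounds 2 h after plating at 750 cells/well and were kept 48 h at 37 °C in 5% FBS RPMI. A CellTiter-Glo luminescence read gave % activity for curve fitting.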
TDP1 cell noCPT: qHTS for Inhibitors of human tyrosyl-DNA phosphodiesterase 1 (TDP1): qHTS in cells in absence of CPT; Potency, µM (series often up to 46.2 µM), for inactives: at the highest dose activity change, negative = growth inhibition, actives largely listed as inhibitors; AID 686978, 2013; 15% of 420,000 active; DT40 Tdp1-/- hTDP1 cells, no CPT, ATP luminescence, 48 h; further: potency means the concentration at half of the fitted maximal effect; nearly all actives have a fitted effect of over 55% in size
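Stably hTDP1-transfected Tdp1-null chicken DT40 cells were treated with library compounds minus camptothecin and grown for at least 48 hr at 37 °C, after which cellular ATP was quantified by luminescence.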
DT40 TDP1 CPT: growth inhibition of DT40 Tdp1-/-;hTDP1 cells with camptothecin (screen for TDP1 inhibitors) | chicken DT40 Tdp1-/-;hTDP1 cells + 20 nM CPT, ATP luminescence, 48 h | Potency, µM (titrated, usually from 46.2 µM), for the others: top-dose activity change, negative = growth inhibition, usual class: inhibitors | 12% of 420,000 active | AID 686979; further: potency means the concentration at half of the fitted maximal effect; nearly all actives have a fitted effect of over 55% in size
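Chicken DT40 Tdp1-/- cells stably complemented with human TDP1 were seeded at 400 cells/well in medium containing 20 nM camptothecin, exposed to pin-transferred compounds, and grown at 37 °C for at least 48 hr. Viability was read as ATP luminescence.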
ELG1 repair inh: blocks ELG1-dependent DNA repair in HEK293T cells; HEK293T ELG1-luciferase reporter, luminescence, 16 h; DNA damage induced by 5-fluorouridine; Potency, µM (doses to about 46.1 µM), without a hit: at the top dose activity change, negative = inhibition, usual class: inhibitors; 2.3% of 330,000 active; AID 504467; further: potency means the concentration at half of the fitted maximal effect; nearly all actives have a fitted effect of over 55% in size
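In this reporter screen, reduction of luminescence relative to DMSO vehicle indicated activity. Compounds and 5-fluorouridine were added together to 2,000 cells per well, incubated for 16 hr at 37 °C, then developed with ONE-Glo.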
IL-1B inflam inh: inhibitors of inflammasome signaling (IL-1 beta secretion); THP-1 LPS/ATP IL-1B secretion, AlphaLISA, 16 h; stronger effect = lower value; activity change, % at 57.5 µM; 4.7% of 360,000 active; in the data active means activity change below about -50%; inconclusive means mostly about -30% to -49%
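Secreted IL-1B measured by AlphaLISA bead assay after 16 h compound exposure of THP-1 cells; compounds (final up to 57.5 uM) added 1 h before LPS (250 ng/mL) and ATP (1.25 mM) stimulation; lower signal means less secretion.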
* hit, by the source's call; u = inconclusive; x = no result shown; [ ] = dose if it differs, or a comment. Unless noted, the call rests on the fitted dose curve; in most records, active means well fitted curve in the direction sought with a large enough effect; inconclusive means small, poorly fitted or top-dose-only effect, or another doubt; inactive means no such curve, though single readings can be large; an effect the other way counts as inactive or inconclusive. Unless noted, on the % scale 0 is the no-effect control and ±100 the full control effect.

SMILES | HT1080NT lethal | HT1080 IDH1KD tx | TDP1 cell noCPT | DT40 TDP1 CPT | ELG1 repair inh | IL-1B inflam inh
CC(=O)Nc1nnc(SCc2cc(=O)c3cccc(Cl)c3[nH]2)s1 | x | x | -26% | u | x | x
OC1(c2ccc(Br)cc2)CN(c2ccccc2)C2=[N+]1CCS2 (stereo unspecified) | -6% | -7% | u | u | 15% | 0
CCOC(=O)c1ccc(NC(=O)CC2C(=O)N(c3ccccc3)C(=O)N2C2CCCCC2)cc1 (stereo unspecified) | x | x | 16µM* | 26µM* | x | x
COc1cc(NC(=O)c2ccc(-c3cn[nH]c3)c3ccoc23)cc(OC)c1OC | -1% | 3% | 13µM* | 12µM* | x | -74*
N#Cc1cccc(NC(=O)CNc2cc(S(=O)(=O)N3CCOCC3)ccc2N2CCCC2)c1 | -15% | -2% | 23µM* | u | u | u
CC(C)(C)[C@H]1C=C(C(=O)NCc2nc3ccccc3[nH]2)O[C@@H](OCc2ccc(CO)cc2)C1 | -4% | -1% | u | 21µM* | u | -1
COCCn1c(N)c(C(=O)NCC2CCCO2)c2nc3ccccc3nc21 (stereo unspecified) | -12% | -9% | u | u | u | -18
CCOC(=O)C1(CC2CCCCO2)CCN(S(=O)(=O)c2ccccc2)CC1 (stereo unspecified) | 16% | -1% | u | u | -2% | 9
O=S(=O)(Nc1cccc(-c2cn3cccnc3n2)c1)c1ccc(Cl)cc1 | 2% | -8% | u | u | -1% | -70*
CCOC(=O)C(C)Oc1cccc2c(=O)n(CC(=O)NCc3ccccc3)ccc12 (stereo unspecified) | 0.52µM* | 0.52µM* | 0.92µM* | 0.58µM* | u | -98*
O=C(Nc1ncccc1O)c1ccc(S(=O)(=O)Nc2ccccc2)cc1 | 13µM* | 9.2µM* | 5.2µM* | 5.2µM* | u | 30
N#Cc1ccccc1OCC(=O)NCC(c1cccs1)N1CCOCC1 (stereo unspecified) | -8% | -6% | 10% | -3% | -2% | 30
CC1CCC2C(=O)N(c3ccc(C(=O)Oc4cccc5cccnc45)cc3)C(=O)C2C1 (stereo unspecified) | u | u | 0.65µM* | 0.73µM* | u | -86*
Cn1cc(CN2CCCC(C(=O)Nc3cccc(-c4cc5ccccc5[nH]4)c3)C2)cn1 (stereo unspecified) | u | 29µM* | u | u | 3% | -92*
N=c1oc2ccccc2cc1-c1nc(-c2ccccc2)cs1 | -5% | 1% | 23µM* | u | u | -10
Cc1cccc(C(=O)NNC(=O)c2ccc(Cl)cc2)c1O | -21% | -19% | 21µM* | u | u | 14
Cc1oc(-c2ccccc2)cc1C(=O)NC1CCN(Cc2ccccc2)CC1 | 13% | 12% | -27% | -19% | -6% | -22
O=P1(NC2CCCC2)OCC2(CO1)COP(=O)(NC1CCCC1)OC2 (stereo unspecified) | 12% | 11% | 8% | 4% | x | -2
C[C@H]1O[C@@H](O[C@H]2[C@@H](O)C[C@H](O[C@H]3[C@@H](O)C[C@H](O[C@H]4CC[C@@]5(C)[C@H](CC[C@@H]6[C@@H]5C[C@@H](O)[C@]5(C)[C@@H](C7=CC(=O)OC7)CC[C@]65O)C4)O[C@@H]3C)O[C@@H]2C)C[C@H](O)[C@@H]1O | 0.23µM* | 0.037µM* | 0.6µM* | 0.84µM* | 0.16µM* | -63*
C=C(C)CNC(=S)N/N=C/C1=CCC2CC1C2(C)C (stereo unspecified) | 4% | 8% | 7.3µM* | 7.3µM* | -8% | 10
COc1cc(C2c3cc4c(cc3OC(C)(N3CCCC3)C2C)OCO4)cc(OC)c1OC (stereo unspecified) | u | u | 1.2µM* | 1.2µM* | x | 20
Cc1ccc(C(=O)Cc2cc3ccccc3oc2=O)c(C)c1 | 0% | 11% | u | -5% | u | -14
COc1ccc(CCNc2nc(-c3ccc(C)cc3)cc(C(F)F)n2)cc1OC | x | x | -10% | -13% | x | x
Brc1ccc2c(c1)OCCOCCOCCOCCOCCO2 | 1% | 3% | u | -22% | -2% | -1
Cc1ccc(-n2nc3c(N4CCC(C(=O)NCCC(C)C)CC4)nnc(C)c3c2C)cc1 | x | x | u | 16µM* | x | x
SMILES | HT1080NT lethal | HT1080 IDH1KD tx | TDP1 cell noCPT | DT40 TDP1 CPT | ELG1 repair inh | IL-1B inflam inh
COc1ccc(/C=C/C(=O)OCC(=O)Nc2cc(S(=O)(=O)N(C)C)ccc2Cl)cc1 | 17% | 18% | 0% | 3% | -12% | -4
Cc1cc(NC(=O)c2cc(Cl)ccc2Cl)ccc1-c1cc2ccccc2oc1=O | x | x | u | -20% | x | x
Cc1ccccc1Oc1nc2ccccn2c(=O)c1/C=C(\C#N)C(=O)Nc1c(C)n(C)n(-c2ccccc2)c1=O | -12% | -18% | u | u | 0% | 0
COCCCNC(=O)CSc1nc2cc3c(cc2c(=O)n1CCCCCC(=O)NCCc1ccc(OC)c(OC)c1)OCO3 | x | x | -10% | 12% | x | x
COc1ccc(S(=O)(=O)N2CCN(CC(=O)NCCc3cccs3)CC2)cc1 | -7% | -3% | -12% | -14% | -3% | -3
COc1ccc(Nc2nc(N3CCCC3)c3ccccc3n2)cc1 | 2% | -15% | 3.3µM* | 2.6µM* | 9.2µM* | -101*
O=C(CC1C(=O)NCCN1Cc1cccc(C(F)(F)F)c1)NC1CCCCCC1 (stereo unspecified) | 1% | 1% | u | -4% | 0% | -13
Cc1onc(-c2c(F)cccc2Cl)c1-c1nnc(-c2ccc(C(F)(F)F)cc2)o1 | -22% | 26µM* | u | u | u | x
COC(=O)[C@]1(Cc2ccccc2)N[C@H](c2ccc(-c3ccccc3)cc2)[C@@H]2C(=O)N(C)C(=O)[C@@H]21 | -9% | u | u | u | -21% | -21
CCC(C(=O)OCC(=O)NC(=O)c1ccccc1OC)c1ccccc1 (stereo unspecified) | 11% | 7% | 3% | 4% | -20% | 4
COc1ccc(C(=O)NCc2cccnc2)cc1OC | 6% | 13% | -1% | 8% | 30% | -12
CCN(c1ccc2c(c1)OCO2)S(=O)(=O)c1cc2c(cc1Br)CCN2C(=O)C1CC1 | -3% | 9% | 21µM* | 16µM* | x | 8
COc1cc(NC(=O)CCc2c(C)noc2C)c(C(=O)O)cc1OC | 5% | -1% | -23% | 0% | x | 17
COCCn1c(=O)c(-c2cccc(C#N)c2)nc2cnc(OCc3ccccc3)nc21 | x | x | -24% | -11% | x | x
CN(Cc1ccc2nsnc2c1)C(=O)C1CCC(=O)N(CCc2ccccc2)C1 (stereo unspecified) | -5% | -1% | -11% | -13% | x | -30
CC(=O)N1CCC[C@H]1C(=O)NCC1Cc2cc(C)cc(-c3ccc(Cl)cc3)c2O1 (stereo partly specified) | x | x | -22% | -12%[9.04 µM] | x | x
